# Reference: PubChem BioAssay (Tox21)
# Values joined by “and” are separate entries in the source; they are usually repeats but may differ in a detail not shown here. Equal entries are not always repeated. Records with an inconclusive call do not appear. A call without a number means that no potency is given here. Values without a mark were called inactive. Active and inactive are the calls of the source. Calls follow the shape of the dose curve; as a rule, active = well fitted curve in the direction sought with a large enough effect in the repeat runs; inconclusive = weak or mixed curves; inactive = no such curve, though single readings can be large; an effect the other way counts as inactive or inconclusive.
# System: not listed separately
# Test: Caspase-3/7 induction in HepG2 cells by small molecules, qHTS cell viability counter screen (AID 1346981); also: nearly all actives have a fitted effect of over 30% in size
# Details: CellTiter-Fluor fluorescence, 17 h; series mostly up to 92.4 µM
# Outline: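 The parent HepG2 line is plated at 2,000 cells per well and rested 5 hr before compound pinning from DMSO stocks. Following a 16-hr treatment at 37 C, a fluorogenic live-cell substrate (CellTiter-Fluor) reports viability after 1 hr.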
row,Structure (SMILES),Potency
1,C=C(C)C(=O)OCCN(C)C,inactive
2,O=C1c2cccc(O)c2C(=O)c2c(O)cc(CO)cc21,inactive
3,Cc1cccc(Oc2ccccc2)c1,inactive
4,CCOc1ccc(NC(=O)CC(C)=O)cc1,inactive
5,CC1=CCC(C(C)C)C=C1 (stereo unspecified),inactive
6,CC(CN)CCCN (stereo unspecified),inactive
7,CC(C)(C)c1cc(CCC(=O)OCC(COC(=O)CCc2cc(C(C)(C)C)c(O)c(C(C)(C)C)c2)(COC(=O)CCc2cc(C(C)(C)C)c(O)c(C(C)(C)C)c2)COC(=O)CCc2cc(C(C)(C)C)c(O)c(C(C)(C)C)c2)cc(C(C)(C)C)c1O,inactive

# Molecular target: Nuclear receptor subfamily 1 group I member 2 (Homo sapiens) (UniProt O75469)
# Test: Human pregnane X receptor (PXR) small molecule agonists, qHTS assay (AID 1346982); also: nearly all actives have a fitted effect of over 35% in size; also: potency is read from the fitted curve at half-maximal effect
# Details: PXR-Luc HepG2, CYP3A4 luciferase reporter, 24 h; series mostly up to 92.4 µM
# Outline: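 After plating in 5% charcoal-stripped FBS and a 5 hr rest, PXR-Luc HepG2 cells received compounds in DMSO. Following 24 hr at 37 C, ONE-Glo was added and light output read.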
# Nuclear receptor subfamily 1 group I member 2 (Homo sapiens), sequence (O75469 whole entry, looked up): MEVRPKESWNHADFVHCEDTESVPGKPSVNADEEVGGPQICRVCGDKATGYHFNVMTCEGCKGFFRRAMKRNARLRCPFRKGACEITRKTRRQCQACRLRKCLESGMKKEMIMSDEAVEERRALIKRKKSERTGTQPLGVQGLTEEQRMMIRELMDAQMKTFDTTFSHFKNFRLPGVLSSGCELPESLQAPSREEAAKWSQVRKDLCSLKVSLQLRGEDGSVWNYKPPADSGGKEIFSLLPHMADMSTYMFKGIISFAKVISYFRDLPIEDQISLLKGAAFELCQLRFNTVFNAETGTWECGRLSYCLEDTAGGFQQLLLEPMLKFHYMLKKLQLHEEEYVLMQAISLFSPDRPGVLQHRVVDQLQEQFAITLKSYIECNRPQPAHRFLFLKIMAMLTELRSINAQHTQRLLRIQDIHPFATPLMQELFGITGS
Structure (SMILES),Potency,activation
CCCCCCCCCCCCCCC1CO1 (stereo unspecified),inactive,–
CC(=O)O[C@@H]1C(=O)O[C@@H]2[C@H]1OC(=O)[C@@H]2OC(C)=O,inactive,–
CC(C)(Oc1ccc(Cl)cc1)C(=O)OCCCOC(=O)C(C)(C)Oc1ccc(Cl)cc1,inactive,–
CCCCC(CC)(CO)CO,inactive,–
N#CCc1cccc(C(F)(F)F)c1,inactive,–
CC(C)(C)c1ccc(S)cc1,inactive,–
O=C(O)c1cn(C2CC2)c2cc(Cl)c(F)cc2c1=O,inactive,–
Nc1nc(CC(=O)O)cs1,inactive,–
CC[C@@H]1C[C@H](N(Cc2cc(C(F)(F)F)cc(C(F)(F)F)c2)C(C)=O)c2cc(C(F)(F)F)ccc2N1C(=O)OC(C)C,0.77 µM (active),–
CC(=O)/C=C/C1C(C)=CCCC1(C)C (stereo unspecified),inactive,–
CC(C)c1cccc(C(C)C)c1NC(=O)NS(=O)(=O)c1cc(C(C)(C)O)co1,inactive,–
C1CCC2OC2C1 (stereo unspecified),inactive,–
CC(C)CCCC(C)CCO (stereo unspecified),inactive,–
O=[N+]([O-])c1cccc(Cl)c1Cl,inactive,–
CCCCCCCCN(C)C,inactive,–
O=C(C(=O)c1ccc(Br)cc1)c1ccc(Br)cc1,–,1.54% [at 19 µM]
CC(C)CC=O,inactive,–
COc1ccc(OC)c(OC)c1,inactive,–
CC(=O)OCCc1ccccc1,inactive,–
C=CCCCCCC,inactive,–

Structure (SMILES),Potency,activation
COc1ccc(C(C)=O)cc1,inactive,–
O=C(/C=C/c1ccc(O)c(O)c1)O[C@@H]1C[C@](O)(C(=O)O)C[C@@H](O)[C@H]1O,inactive,–
COC(Cc1ccccc1)OC,inactive,–
O=C(Cl)c1c(Cl)cccc1Cl,inactive,–
CCc1nn(C2CCCCC2)c2cc(C3(C#N)CCC(C(=O)O)CC3)ccc12 (stereo unspecified),68.6 µM (active),–
CCCCCCCCC(CO)CCCCCC (stereo unspecified),inactive,–
CC(=O)N(CC(=O)N(C)C)c1ccccc1,inactive,–
Cc1cccc(OCCOc2cccc(C)c2)c1,18.3 µM (active),–
CC(C)CCCCCCOC(=O)c1ccc(C(=O)OCCCCCCC(C)C)c(C(=O)OCCCCCCC(C)C)c1,inactive,–
C[Si](C)O[Si](C)(C)O[Si](C)(C)O[Si](C)C,inactive,–
Cn1sccc1=O,30.6 µM (active) and 61.1 µM (active),–
CCCCCCCCCC(=O)OCC,inactive,–
C=C(C)C(=O)OCCN(C)C,inactive,–
O=C1c2cccc(O)c2C(=O)c2c(O)cc(CO)cc21,8.63 µM (active),–
Cc1cccc(Oc2ccccc2)c1,inactive,–
CCOc1ccc(NC(=O)CC(C)=O)cc1,inactive,–
CC1=CCC(C(C)C)C=C1 (stereo unspecified),30.6 µM (active),–
CC(CN)CCCN (stereo unspecified),24.3 µM (active),–
CC(C)(C)c1cc(CCC(=O)OCC(COC(=O)CCc2cc(C(C)(C)C)c(O)c(C(C)(C)C)c2)(COC(=O)CCc2cc(C(C)(C)C)c(O)c(C(C)(C)C)c2)COC(=O)CCc2cc(C(C)(C)C)c(O)c(C(C)(C)C)c2)cc(C(C)(C)C)c1O,inactive,–
